The nature of experiment [1]: optical density shifts of acrAB sulA E. coli – strain DRC41, OD650, 48 h, E. coli filamentation inducer project, primary screen (AID 1152).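 Note: E. coli MC1000 strain DRC41 lacking acrAB efflux pump and sulA.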 As to conditions: higher = more signal, called active from +8 up or from −8 down.
Experiment [2] can be described thus: probe aLefty1 binding on compound microarray – biochemical, small-molecule microarray, 635/667 nm fluorescence, primary screen (AID 1153).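 Note: score merges spot fluorescence with signal-to-noise ratio from the scanned slide images.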 As to conditions: higher = more signal.
Experiment [3] is described as follows: plasmodial surface anion channel blockers, osmotic lysis – cell-based, P. falciparum Indochina, OD700, 1 h, primary screen (AID 1154). Conditions: P. falciparum Indochina infected RBC osmotic lysis, higher = more signal, called active from +8 up or from −8 down.
The nature of experiment [4]: plasmodial surface anion channel blockers, osmotic lysis – cell-based, P. falciparum Indochina, OD700, 2 h, primary screen (AID 1155).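 Note: lysis reports solute entry through the parasite surface anion channel PSAC.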 As to conditions: P. falciparum Indochina infected erythrocytes, higher = more signal, called active from +8 up or from −8 down.
Experiment [5] in a line: changes in parasitized red cell lysis, either direction – P. falciparum Indochina, OD700, 3 h, PSAC antagonist project, primary screen (AID 1156). Conditions: P. falciparum-infected erythrocytes, osmotic lysis, higher = more signal, called active from +8 up or from −8 down.
Experiment [6] can be described thus: plasmodial surface anion channel blockers, osmotic lysis – cell-based, P. falciparum Indochina, OD700, 18 h, primary screen (AID 1157). As to conditions: P. falciparum Indochina infected erythrocytes, osmotic lysis OD700, 18 h; higher = more signal, called active from +8 up or from −8 down.
The nature of experiment [7]: S6 kinase pathway phospho-S6 level changes – cell-based, A549, cytoblot, luminescence, serum-stimulated, primary screen (AID 1158).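 Note: serum-stimulated A549 lung adenocarcinoma cells; signal is phosphorylated S6 detected by cytoblot immunostaining with HRP secondary.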 Conditions: 5 h, higher = more signal.
The target of experiment [8] is NADPH oxidase 2 (Homo sapiens) (UniProt P04839). Description: compounds shifting NOX2 Amplex Red fluorescence – cell-based, HEK293-NOX2, PMA-stimulated, NOX inhibitor project, primary screen (AID 1159). Note: test concentration not given here. Conditions: 45 min, higher = more signal, called active from +8 up or from −8 down.
Sequence of NADPH oxidase 2 (Homo sapiens) (P04839 whole entry, looked up): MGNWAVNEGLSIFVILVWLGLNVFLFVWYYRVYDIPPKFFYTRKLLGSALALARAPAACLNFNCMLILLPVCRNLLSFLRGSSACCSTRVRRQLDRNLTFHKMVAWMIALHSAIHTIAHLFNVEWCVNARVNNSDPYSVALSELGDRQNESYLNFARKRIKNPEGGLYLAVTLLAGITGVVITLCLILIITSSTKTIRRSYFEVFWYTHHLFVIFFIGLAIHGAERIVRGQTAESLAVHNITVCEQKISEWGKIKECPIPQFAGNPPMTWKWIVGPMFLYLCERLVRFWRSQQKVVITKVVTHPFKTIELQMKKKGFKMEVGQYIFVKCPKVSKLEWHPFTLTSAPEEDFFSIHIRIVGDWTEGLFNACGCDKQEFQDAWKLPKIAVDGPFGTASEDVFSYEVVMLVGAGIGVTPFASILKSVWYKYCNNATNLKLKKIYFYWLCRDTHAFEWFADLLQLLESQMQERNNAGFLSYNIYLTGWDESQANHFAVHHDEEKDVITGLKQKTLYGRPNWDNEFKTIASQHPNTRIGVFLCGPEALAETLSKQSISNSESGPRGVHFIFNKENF
For experiment [9], the target named is NADPH oxidase 4 (Homo sapiens) (UniProt Q9NPH5). Description: compounds shifting NOX4 Amplex Red fluorescence – cell-based, HEK293-NOX4, tetracycline-induced, NOX inhibitor project, primary screen (AID 1160). As to conditions: HEK293-NOX4, Amplex Red H2O2 fluorescence, 45 min; higher = more signal, called active from +8 up or from −8 down.
Sequence of NADPH oxidase 4 (Homo sapiens) (Q9NPH5 whole entry, looked up): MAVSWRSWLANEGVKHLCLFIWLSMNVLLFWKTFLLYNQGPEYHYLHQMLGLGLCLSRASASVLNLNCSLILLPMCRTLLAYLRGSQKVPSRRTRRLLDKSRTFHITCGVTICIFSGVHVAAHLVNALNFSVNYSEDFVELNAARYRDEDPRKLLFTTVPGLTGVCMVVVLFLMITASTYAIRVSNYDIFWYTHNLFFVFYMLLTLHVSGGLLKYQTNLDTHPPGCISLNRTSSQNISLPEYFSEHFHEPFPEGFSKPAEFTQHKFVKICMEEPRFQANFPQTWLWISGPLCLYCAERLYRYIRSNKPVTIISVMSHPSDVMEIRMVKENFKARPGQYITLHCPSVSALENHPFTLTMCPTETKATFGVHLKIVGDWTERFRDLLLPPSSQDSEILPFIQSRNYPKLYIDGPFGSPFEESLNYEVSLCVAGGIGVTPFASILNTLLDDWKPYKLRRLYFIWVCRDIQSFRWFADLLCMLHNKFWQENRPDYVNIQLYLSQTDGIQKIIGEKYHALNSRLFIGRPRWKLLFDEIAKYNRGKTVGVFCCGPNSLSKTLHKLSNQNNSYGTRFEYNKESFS
The target in experiment [10] is NADPH oxidase 5 (Homo sapiens) (UniProt Q96PH1). In words: compounds shifting NOX5 Amplex Red fluorescence – cell-based, HEK293-NOX5, NOX inhibitor project, primary screen (AID 1161). As to conditions: HEK293-NOX5, ionomycin, 45 min, higher = more signal.
Sequence of NADPH oxidase 5 (Homo sapiens) (Q96PH1 whole entry, looked up): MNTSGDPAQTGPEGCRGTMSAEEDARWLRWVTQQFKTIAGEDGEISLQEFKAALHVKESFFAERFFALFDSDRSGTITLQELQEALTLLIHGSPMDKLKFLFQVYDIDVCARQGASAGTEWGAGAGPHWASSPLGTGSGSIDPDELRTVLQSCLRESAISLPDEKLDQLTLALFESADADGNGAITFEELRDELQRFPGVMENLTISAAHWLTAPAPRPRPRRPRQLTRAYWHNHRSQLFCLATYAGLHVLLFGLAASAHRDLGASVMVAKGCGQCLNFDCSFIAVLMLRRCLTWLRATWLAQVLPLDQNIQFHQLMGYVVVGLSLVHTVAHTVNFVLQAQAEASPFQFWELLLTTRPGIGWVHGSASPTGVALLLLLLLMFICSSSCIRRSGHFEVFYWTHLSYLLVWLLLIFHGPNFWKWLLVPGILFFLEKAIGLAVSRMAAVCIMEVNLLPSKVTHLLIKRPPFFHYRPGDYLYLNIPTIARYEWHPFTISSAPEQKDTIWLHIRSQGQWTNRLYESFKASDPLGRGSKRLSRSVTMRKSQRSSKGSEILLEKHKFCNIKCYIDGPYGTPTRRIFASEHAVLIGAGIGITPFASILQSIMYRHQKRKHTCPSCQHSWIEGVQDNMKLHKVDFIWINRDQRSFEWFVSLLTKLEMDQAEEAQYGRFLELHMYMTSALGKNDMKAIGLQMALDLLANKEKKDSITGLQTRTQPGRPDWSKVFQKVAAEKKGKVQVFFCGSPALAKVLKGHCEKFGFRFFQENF

Several values for one entry are separate records, joined by “and”; a condition that tells them apart may be missing. Equal entries are not always repeated. Activity calls are given as the source filed them.

Turning to `C=C(C)C(=O)OC[C@@H]1CN2[C@@H](CC[C@@H](C)[C@@H]2c2ccc(Br)cc2)C(=O)O1`, the z-score is -0.181 (inactive) in experiment [1]; 1.51 (inactive) in experiment [3]; 0.0995 (inactive) in experiment [4]; 0.289 (inactive) in [5]; 0.294 (inactive) in experiment [6]; 0.525 in experiment [7]. Also, the z-score was -0.29 (inactive) in experiment [8], 1 (inactive) in [9] and 0.481 in [10]. The compound further came in with a composite z-score in [2] of 0.218.
As to `C=CCN(C(=O)C(c1cccs1)N(C(=O)/C=C\C(=O)O)c1c(Cl)cccc1CO)C(C)(C)C` (stereo not given), the z-score was -0.773 (inactive) and -1.1 (inactive) in experiment [1]; 0.294 (inactive) and 0.153 (inactive) in experiment [3]; -0.0344 (inactive) and -0.313 (inactive) in [4]; -0.741 (inactive) and -0.659 (inactive) in experiment [5]; -0.134 (inactive) and -0.0608 (inactive) in experiment [6]; -0.483 and -0.409 in [7]. Also, the z-score in experiment [8] was 0.239 (inactive) and 0.261 (inactive); in [9], -0.827 (inactive) and -0.628 (inactive); in experiment [10], -0.328 and 0.528. Further, in experiment [2], the composite z-score was 0.045 and 0.192.
Turning to `O=C(NN=C1C[C@@H](O)[C@@H](O)[C@@H]2[C@@H]3C(=O)N(Cc4ccc5c(c4)OCO5)C(=O)[C@@H]3CC[C@H]12)OCc1ccccc1`, the z-score in experiment [1] is 1.2 (inactive); in experiment [3] it was 37 (active); in [4], 14.8 (active); in experiment [5] it was 0.833 (inactive); in [6], 1.24 (inactive); in experiment [7], -0.241. Further, the results for the z-score in [8], in [9] and in experiment [10] were -1.32 (inactive), 0.0354 (inactive) and 0.664, respectively. The compound further yielded a composite z-score in experiment [2] of 0.126.
Consider `COC(=O)C1=C(C)N(Cc2ccccc2)C2=C(C(C)=O)[C@H](c3ccccc3)[C@@](O)(C(=O)OC)C(=O)N2[C@@H]1c1ccccc1`, for which the z-score in [1] was 0.363 (inactive) and -0.426 (inactive); in [3], 1.65 (inactive) and 0.383 (inactive); in [4], 0.441 (inactive) and -0.0277 (inactive); in experiment [5] it was 1.2 (inactive) and -1.16 (inactive); in experiment [6], 0.419 (inactive) and -0.175 (inactive); in experiment [7], 0.582 and 3.5. Also, the z-score in experiment [8] was 2.34 (inactive) and -3.45 (inactive); in [9], 0.687 (inactive) and 0.321 (inactive); in experiment [10], 0.784 and 0.53. Further, the composite z-score in [2] is -0.0908 and -0.118.
With `C=CCN(CCCCC)C(=O)C(c1cccs1)N(CCOCCO)C(=O)/C=C\C(=O)O` (stereo not given), the z-score in experiment [1] was 1.53 (inactive) and 1.77 (inactive); in experiment [3], 1.03 (inactive) and 0.0763 (inactive); in experiment [4] it was -1.53 (inactive) and -1.1 (inactive); in experiment [5], -0.772 (inactive) and -1.06 (inactive); in [6] it was -1.88 (inactive) and -1.64 (inactive); in experiment [7], 1.27 and 0.842. The z-score in [8] is -0.224 (inactive) and 0.208 (inactive); in [9], -0.617 (inactive) and -0.64 (inactive); in experiment [10], -0.366 and 0.183. Moreover, the composite z-score in [2] was -1.26 and -0.239.
`CC(=O)OC[C@H]1O[C@H](C#CC(C)(C)C)C=C[C@@H]1OC(C)=O`: the z-score in experiment [1] is 0.192 (inactive); in experiment [3], -0.184 (inactive); in [4], 0.0987 (inactive); in [5], -0.537 (inactive); in experiment [6] it was -0.0954 (inactive); in experiment [7] it was -0.675. In addition, the values for the z-score in experiment [8], in [9] and in experiment [10] were 1.5 (inactive), 0.847 (inactive) and 0.943, respectively. Moreover, in experiment [2], the composite z-score is -0.0969.
Take `CCOC(=O)C[C@H]1[C@H](OC(=O)c2ccccc2-c2ccccc2)[C@@H](NC(=O)Cc2ccc(OC)cc2)c2cc(OCCCO)ccc2N1C(=O)c1ccc2ccccc2n1`: the z-score was 2.19 (inactive) and 1.32 (inactive) in experiment [1]; 3.8 (inactive) and 1.18 (inactive) in experiment [3]; 0.674 (inactive) and 0.879 (inactive) in experiment [4]; 0.366 (inactive) and -0.295 (inactive) in experiment [5]; 0.329 (inactive) and 0.627 (inactive) in experiment [6]; 0.661 and 0.0515 in experiment [7]. In addition, the z-score in experiment [8] was -0.488 (inactive) and 1.54 (inactive); in experiment [9], 0.946 (inactive) and 0.859 (inactive); in experiment [10], 0.365 and 0.0653. In addition, in experiment [2], the composite z-score is -0.012 and -0.0186.
As to `C=CCN(C(=O)C1N(c2c(Cl)cccc2CO)C(=O)C2C(C(=O)O)C3C=CC21O3)c1ccc(OC)cc1` (stereo not given), the z-score in experiment [1] was 0.971 (inactive) and 2.55 (inactive); in experiment [3], 2.56 (inactive) and -0.975 (inactive); in experiment [4] it was 0.516 (inactive) and -1.35 (inactive); in experiment [5], 0.336 (inactive) and -0.988 (inactive); in experiment [6], 0.287 (inactive) and -1.34 (inactive); in experiment [7], -0.403 and 1.78. Besides, the z-score is 0.868 (inactive) and -0.148 (inactive) in experiment [8]; -0.286 (inactive) and -0.651 (inactive) in experiment [9]; -0.136 and 0.192 in experiment [10]. In addition, in experiment [2], the composite z-score is -1.1 and -0.253.
Regarding `C=CCN(C(=O)C1N(CCCCCCO)C(=O)C2C(C(=O)O)C3C=CC21O3)C(C)(C)C` (stereo not given), the z-score in experiment [1] was -0.32 (inactive) and -0.471 (inactive); in experiment [3] it was 0.203 (inactive) and 0.288 (inactive); in [4], 0.357 (inactive) and -0.387 (inactive); in [5] it was -0.395 (inactive) and -0.274 (inactive); in [6], -0.28 (inactive) and -0.404 (inactive); in [7], 0.473 and -0.117. In addition, the z-score in [8] was 0.93 (inactive) and 0.763 (inactive); in [9], -0.0347 (inactive) and 0.143 (inactive); in experiment [10] it was 0.588 and 1.41. Besides, the composite z-score in experiment [2] was -0.0573 and 0.0451.
In the case of `CC(CO)N1C(=O)[C@@H]2C3C(=O)OCCC=C[C@H]3OC23C=CCN(Cn2nnc4ccccc42)C(=O)[C@@H]13` (stereo not given in full), the z-score in experiment [1] was 0.326 (inactive) and -0.353 (inactive); in experiment [3] it was 0.464 (inactive) and 3.04 (inactive); in experiment [4] it was -0.0088 (inactive) and 0.83 (inactive); in [5] it was 0.879 (inactive) and 0.711 (inactive); in experiment [6], 0.163 (inactive) and 0.114 (inactive); in [7], 0.798 and 0.483. Further, the z-score in experiment [8] was 1.14 (inactive) and 1.44 (inactive); in experiment [9], 0.249 (inactive) and 0.774 (inactive); in experiment [10], 1.47 and 2.83. Besides, the composite z-score in experiment [2] is -0.199 and 0.241.

The values are drawn from PubChem BioAssay.
